ATXN viability – Viability Counterscreen for Primary qHTS for Inhibitors of ATXN expression; S2 cells (HEK-293 line with an ATXN2-luciferase reporter) viability, CellTiter-Fluor protease fluorescence, 24 h; Potency, µM (titrated, usually from 56.7 µM), hits mostly cytotoxic; 400,000 compounds, 0.49% hits; AID 651635, 2014; also: nearly all actives have a fitted effect of over 40% in size
HepG2 tox – qHTS for Inhibitors of TGF-b: Cytotox Counterscreen; Potency, µM (series often up to 46.1 µM), for the others: at the highest dose activity change, negative = cytotoxicity, usual class: cytotoxic; 410,000 compounds, 0.76% hits; HepG2 CAGA-GFP viability, ATP luminescence, 18 h
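CellTiter-Glo luminescence gave cytotoxicity after 18 hours at 37 degrees C. The cells were HepG2 CAGA-GFP in 1% FBS DMEM, stimulated with 500 pg/mL TGF-beta after compound addition. %Activity was normalised to no-cell wells (complete cell-killing) and DMSO (no toxicity), and curves were fitted and classified.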
TGFb SMAD3 inh – qHTS for Inhibitors of TGF-b | HepG2 CAGA-GFP TGF-b/SMAD3 reporter, GFP fluorescence, 18 h; TGF-beta stimulated, 500 pg/mL final | Potency, µM (top dose mostly 46.1 µM), for the others: top-dose activity, negative = inhibition, usual class: inhibitors | 410,000 compounds, 1.2% hits; also: % is scaled to controls: 0 for no effect and ±100 for the full control effect; nearly all actives have a fitted effect of over 65% in size
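Cell-based qHTS in HEPG2 carrying a CAGA-GFP Smad reporter; compounds added before 500 pg/mL final TGF-beta, 18 h incubation at 37 degrees C, GFP fluorescence quantified per cell by imaging cytometry.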
HT1080 IDH1KD tx – qHTS for induction of synthetic lethality in tumor cells producing 2HG: qHTS for the HT-1080-IDH1KD cell line | HT-1080 IDH1 knockdown viability, ATP luminescence, 48 h | Potency, µM (highest dose often 46.1 µM), for the others: at the top dose activity, negative = toxicity, hits mostly cytotoxic | 360,000 compounds, 2% hits;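 also: 0% = DMSO wells and -100% = cell-free medium wells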
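In this qHTS, HT-1080 cells depleted of IDH1 are exposed for 48 h at 37 °C to compound titrations. Toxicity is scored from CellTiter-Glo luminescence, with DMSO as full viability and medium alone as none.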
ATXN2 expr inh – Primary qHTS for Inhibitors of ATXN expression; Potency, µM (doses to about 57 µM), inactives show at the highest dose activity change, negative = inhibition, hits mostly inhibitors; 360,000 compounds, 0.72% hits; HEK-293 ATXN2-luciferase reporter, luminescence, 24 h; AID 1745845, 2022; also: % is scaled to controls: 0 for no effect and ±100 for the full control effect; nearly all actives have a fitted effect of over 55% in size
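qHTS (up to 57 uM final) was run with 24 h compound exposure of reporter cells at 37 °C. Each well was multiplexed: SteadyGlo luminescence measured ATXN2-luciferase expression after a fluorogenic Gly-Phe-AFC viability readout (25 uM final).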
HT1080-NT tox – qHTS for induction of synthetic lethality in tumor cells producing 2HG: qHTS for the HT-1080-NT fibrosarcoma cell line | HT-1080-NT fibrosarcoma viability, CellTiter-Glo ATP luminescence, 48 h | Potency, µM (top dose mostly 46.1 µM), for inactives: top-dose activity, negative = less viability, actives largely listed as cytotoxic | 360,000 compounds, 1.6% hits | AID 686970, 2013;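 also: NT is the 2HG producing partner of a matched IDH1 knockdown line; 0% = DMSO-treated cells and -100% = media-only wells without cells; nearly all actives have a fitted effect of over 55% in size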
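Toxicity toward the 2HG-producing NT line was scored as %Activity, normalised to DMSO and no-cell wells, from CellTiter-Glo luminescence after 48 hours' treatment.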
Starred values were filed as active, the others as inactive; i = inactive; ? = inconclusive; . = not tested or not shown. Compounds with a hit are over-represented: about 3.9% of the library has one in this group of screens. Calls follow the shape of the dose curve; as a rule, active = well fitted curve in the direction sought with a large enough effect; inconclusive = small, poorly fitted or top-dose-only effect, or another doubt; inactive = no such curve, though single readings can be large; an effect the other way counts as inactive or inconclusive. Potency is read from the fitted curve at half-maximal effect.

SMILES	ATXN viability	HepG2 tox	TGFb SMAD3 inh	HT1080 IDH1KD tx	ATXN2 expr inh	HT1080-NT tox
Cc1nn(CC(O)CN2c3ccccc3Sc3ccccc32)c(C)c1Br (stereo not given)	i	-121%	13µM*	?	0%	?
CC(C)(C)OC(=O)N/N=C/c1cc(N=Nc2ccccc2)ccc1O	?	-27%	?	?	-29%	-4%
CCCn1c(=O)c2sccc2n2c(CCCC(=O)Nc3cccc(CC)c3)nnc12	.	-21%	?	.	.	.
FC(F)(F)c1cccc(-c2cc3nc(NC4CCCCC4)ccn3n2)c1	?	-87%	16µM*	?	?	?
CCN(CC(=O)Nc1ccccc1OC)C(=O)CSCC(=O)Nc1ccc(OC)cc1	i	4%	-1%	?	-6%	18µM*
O=c1ccn([C@@H]2O[C@H](CO)[C@H](O)[C@H]2O)c(=O)[nH]1	.	.	.	.	1%	.
COc1cc2c(c(OC)c1)C(c1cccc(F)c1F)CC(=O)N2 (stereo not given)	i	2%	-3%	.	2%	.
CCN(CC)C1Oc2cc3c(cc2C(c2cc(OC)c(O)c(OC)c2)C1C)OCO3 (stereo not given)	?	9%	0%	?	-20%	?
O=[N+]([O-])c1cc(S(=O)(=O)Nc2ccccc2)ccc1N1CCN(c2ccc(O)cc2)CC1	?	-18%	?	-5%	-20%	4%
COc1cc(F)c(F)c(Nc2ccc(I)cc2F)c1NS(=O)(=O)C1(C[C@H](O)CO)CC1	.	.	.	.	-6%	.
COC(=O)NC(=S)Nc1ccc(Oc2ccc(Cl)cc2Cl)c(Cl)c1	?	-71%	-24%	21µM*	-30%	16µM*
Cc1cc(C)c2c(c1)/C(=C/C(=O)c1ccc(Br)s1)C(=O)N2	?	3%	-1%	?	18µM*	?
CC(C)C[C@H](NC(=O)c1nc[nH]c1C(=O)NC1CCN(C(=O)OC(C)(C)C)CC1)C(=O)OCc1ccccc1	?	13µM*	?	-29%	?	?
O=[N+]([O-])c1c(NCCCO)cc(Sc2ccc(Cl)cc2)c2nonc12	32µM*	-22%	5%	-2%	?	2%
Cc1cc(C)n(-c2nc3ccccc3nc2N2CCN(c3cccc(C)c3C)CC2)n1	i	2%	-10%	.	12%	.
CCn1c(=O)c2cc(C(=O)NCCCN(C)Cc3ccccc3)sc2c2ccccc21	32µM*	-105%	?	.	?	.
CCCCCCCCC(=O)N/N=C(\C)c1ccc(O)cc1O	?	-23%	?	?	18µM*	-28%
C=CCN(C(=O)c1cccc(S(=O)(=O)N2CCN(C)CC2)c1)c1nc(-c2ccccc2)cs1	i	-16%	?	?	-24%	23µM*
CCC(=O)NC(c1cc(Cl)c2cccnc2c1O)C1CC1 (stereo not given)	?	-23%	2µM*	.	?	.
CN(C)c1ccc2c(c1)OC(N)=C(C#N)C2c1cccc(F)c1 (stereo not given)	i	-8%	?	0.22µM*	?	0.18µM*
CCN(CC)CCCNC(=O)CSc1c2c(nc3cc(Cl)ccc13)CCCC2	.	22µM*	11µM*	23µM*	?	23µM*
CCC(C)NC(=O)c1cnn(-c2ccc(Cl)cc2)c1C1CCN(C(=O)OC(C)(C)C)CC1 (stereo not given)	.	-11%	-28%	.	.	.
CN(C)[C@@H]1C(=O)C(C(=O)NCN2CCCC2)=C(O)[C@@]2(O)C(=O)C3=C(O)c4c(O)cccc4[C@@](C)(O)C3C[C@@H]12 (stereo not given in full)	i	.	.	.	-12%	.

Assay outcomes: PubChem BioAssay, National Center for Advancing Translational Sciences (NCATS)
